Experimental data from ChEMBL document CHEMBL3988442, “University of Dundee, Small-Polar-MMV Screening Library” (2021).
Screen size: about 48,000 compounds; about 13,000 (27%) showed an effect of 50% or more. Some of the results follow.

system: Wolbachia pipientis; experiment: Anti-Wolbachia Cell-Based Screen; format: functional; parameters: scale not given: in the data most compounds retested in dose-response had high values; conditions: 5 µM

Structure (SMILES)	Percent Effect [%]
O=C1NCCCCC1Sc1nnc(N2CCCC2)n1C1CC1 (stereo not given)	5.697
CN(CC1(CO)CCC1)c1nc2c(c(=O)[nH]1)Cc1ccccc1OC2	9.578
Cc1ccc2c(n1)N(C)CCN(C(=O)NC1CC1)C2.O=C(O)C(F)(F)F	4.586
N#Cc1cccnc1NCCC1CCN(CC(F)(F)F)CC1	-14.98
CC1CCCN(S(=O)(=O)NCc2ccccc2Cn2cncn2)C1 (stereo not given)	105.5
CC(=O)N1CC[C@H]2CC(=O)N(CCc3c[nH]cn3)CC[C@H]2C1	10.36
CCCC(=O)N1CCC(Nc2nc(O)cc(-c3ccsc3)n2)CC1	101
CCOCC1CN(C(=O)c2cccs2)Cc2cnn(CC3CC3)c21 (stereo not given)	108.8
CN1CC[C@@H]2[C@@H]1CCN2Cc1ccc2c(c1)OCO2	-14.63
CCn1ncc2c1CN(CCc1cccc(Cl)c1)CC2COC.O=C(O)C(F)(F)F.O=C(O)C(F)(F)F (stereo not given)	128.6
CC(C)n1ncc2cc(NC(=O)N3CCC(N4CCCC4)C3)cnc21 (stereo not given)	-0.151
Cc1ccc(S(=O)(=O)N2C[C@H](C3CC3)[C@@H](N)C2)cc1F	-0.3318
O=C(CN(Cc1ccccc1)CC1CCOCC1)NC(=O)NC1CC1	17.45
CSCc1ccc(N2CCC(C(O)CC(C)C)CC2)nc1 (stereo not given)	-3.23
CC(C)c1csc(C2CCCN(C(=O)c3ccc(=O)n(C)n3)C2)n1 (stereo not given)	-15.66
CC(C)N(C)S(=O)(=O)N(C)Cc1ccc2c(c1)OCCO2	98.7
O=C(Nc1cccc(N2CCCC2)c1)C1CCCN1c1nccs1 (stereo not given)	-13.09
COc1cc(C(=O)O)ccc1OCC(=O)NCCc1ccccc1	92.84
Cc1noc(C(C)Nc2ccc(N3CCOCC3)cc2C)n1 (stereo not given)	200.3
Cc1cnn(CC2CN(CC(=O)N3CCc4ccccc43)CCO2)c1 (stereo not given)	-2.09
O=C(NC1CC1)c1nc2c(s1)CCCN2c1ccccc1	3.118
CC(=O)NCC(=O)N1CCc2nc(-c3ccccc3)nc(C)c2CC1	-15.18

Structure (SMILES)	Percent Effect [%]
Cc1nc(Cn2cnc3c(c(Br)nn3C)c2=O)cs1	-1.874
Cn1nc(CN2CCCC2)c2c1CN(C(=O)c1ccc[nH]1)CC2	-10.94
Cc1cccc(S(=O)(=O)N2C[C@@H]3C[C@@H](c4nc(C)no4)O[C@@H]3C2)c1	113.1
CCn1ncc2c1CCCC2NCc1csc(C(C)C)n1 (stereo not given)	-1.873
CNC(=O)CN1CCC(NC2CSCCc3ccccc32)CC1 (stereo not given)	0.2819
F[C@@H]1CN(Cc2ccccc2)C[C@@H]1OCc1nc2cnccc2[nH]1	-3.935
O=C(CN1CCOC1=O)N1CCc2nnc(Cc3ccccc3)n2CC1	1.802
Cc1nnc(NC(=O)CN2CCc3nn(C)c(=O)cc3C2)s1	86.83
Cc1nc(CSCCC(=O)NCC(=O)NC(C)C)cs1	3.002
CC(=O)NCCCNCc1c(C)nn(CC(C)C)c1N(C)C	-6.238
O=C1O[C@@H]2CN(Cc3cc4ccccc4s3)C[C@@H]2N1Cc1ccccn1	7.899
COc1ccccc1C1(CNc2ccc(C(=O)N(C)C)cn2)CC1	4.76
Br.Cc1ccc(OCCSC2=NCCN2)cc1	1.775
CCc1ccc(CN(C)Cc2nc(-c3cnccn3)no2)nc1	12.77
CN1CC(C(=O)N2CCN(c3cccc(Cl)c3)C(=O)C2)NC1=O (stereo not given)	98.1
CS(=O)(=O)NC1CCCN(C(=O)Nc2cccnc2)C1 (stereo not given)	122.7
O=C(CO)N1CC[C@@H](N2CCN(c3ccccc3F)CC2)[C@H](O)C1	5.557
COc1ccccc1C(=O)Nc1c(F)c(C(=O)NCCC(C)C)nn1C	138.9
Cc1ccc(C)c(S(=O)(=O)NC(=O)COc2cccc(C#N)c2)c1	12.25
Cl.Cl.Cn1cnc2c(-c3cccnc3)nc(C3CCNCC3)cc21	-57.7
Cc1nc(CCNC(=O)NC2CCCN(c3ncccn3)C2)cs1 (stereo not given)	107.1
CCOCC(=O)N1CCC(Oc2ccc(C(F)(F)F)cn2)CC1	5.97

Structure (SMILES)	Percent Effect [%]
CCN(Cc1ccc2c(c1)OCCO2)S(=O)(=O)N(C)C(C)C	-1.208
CCOCCCNC(=O)C1(C)CCC(=O)N1c1cc(OC)ccc1OC (stereo not given)	128.4
COc1ccc(C2=CCN(C(=O)C3CCCN(C(N)=O)C3)CC2)cc1 (stereo not given)	7.391
c1ccc(-c2nnc([C@H]3CCN(C4CCOCC4)C3)o2)cc1	-19.45
CNC(=O)c1cccc(NC(=O)c2ccnc(N(C)C)c2)c1C	-1.756
CCn1cnnc1C1CCN(C(=O)c2cccc(-n3cccc3)c2)CC1	173.7
Cc1nc(CN(C)Cc2cn[nH]c2-c2ccc(F)cc2)c[nH]1	20.15
Cn1nc2c(cc1=O)CN(CCCOc1ccc(C#N)cc1)CC2	-8.416
CNC(=O)COC1COC2(CCN(c3cnccn3)CC2)C1.O=C(O)C(F)(F)F (stereo not given)	11.18
Cc1nc(-c2cnn(C)c2)nc2c1CN(C(=O)c1cccnc1)CC2	-2.218
CC(C)(C)OC(=O)NCC1CCCCN1Cc1ccncc1 (stereo not given)	-3.492
O=C1OCCCN1Cc1nc(-c2ccncc2)no1	8.814
O=C(NC1CCN(c2ccc(-c3ccccc3F)nn2)C1)c1ccc[nH]1 (stereo not given)	5.245
CC(C)N(CCS(C)(=O)=O)Cc1csc(Cc2ccc(Cl)cc2)n1	-7.743
Cc1nc(CN2CCCC2C(=O)OCc2ccccc2)oc1C (stereo not given)	2.818
CC(=O)N(C)CC(=O)NC1(c2ccc(Cl)c(Cl)c2)CC1	-1.911
CN(C)S(=O)(=O)N1C[C@H]2CCC[C@@]2(COc2cccnc2)C1.O=C(O)C(F)(F)F	5.762
Cc1ccc2ncnc(N3CCOCC3c3c(C)nn(C)c3C)c2c1 (stereo not given)	-2.563
CC(=O)N1[C@H](CN(C)C)C[C@@H]2CN(C(=O)Cc3cccs3)CC[C@@H]21.O=C(O)C(F)(F)F	96.5
Cc1cc(CN2CCN(C(=O)NC(C)Cn3ccnc3)CC2)no1 (stereo not given)	-2.401
CC(C)=CCCC1(C)C=Cc2c(cc(C)n(CC(=O)O)c2=O)O1 (stereo not given)	107.4
